# Measured values taken from ChEMBL document CHEMBL1157539, “Thousands of chemical starting points for antimalarial lead identification” (Nature, 2010).
# Experiments:
# Format in all cases: functional
# Plasmodium falciparum [1] = test: GSK_TCMDC: Inhibition of Plasmodium falciparum 3D7 in whole red blood cells, using parasite LDH activity as an index of growth. Test compounds present at 2uM
# Plasmodium falciparum [2] = test: GSK_TCMDC: Inhibition of Plasmodium falciparum Dd2 in whole red blood cells, using parasite LDH activity as an index of growth. Test compounds present at 2uM
# HepG2 = test: GSK_TCMDC: Percent inhibition of human HepG2 cell line. Test compounds present at 10uM.
SMILES,Inhibition (Plasmodium falciparum [1]) [%],Inhibition (Plasmodium falciparum [2]) [%],Inhibition (HepG2) [%]
O=C(O)C(F)(F)F.Oc1ccc(CCCNc2nc(NCc3ccccc3-c3ccccc3)nc(N3CCNCC3)n2)cc1,94,48,39
CC(C)(C)C(=O)Oc1ccc(CC2NCCc3cc(OC(=O)C(C)(C)C)c(OC(=O)C(C)(C)C)cc32)cc1OC(=O)C(C)(C)C (stereo not given),97,96,3
O=C(Nc1ccccc1N1CCOCC1)c1ncoc1-c1ccccc1C(F)(F)F,89,60,0
O=c1nc2[nH]c3ccccc3n2c(=O)[nH]1,95,0,21
O=C(Nc1cccc(CN2CCCN(Cc3cccc(O)c3)CC2)c1)c1cc2ccccc2s1.O=C(O)C(F)(F)F,100,75,15
CN1CCCC(CN2CCN(Cc3ccc(-c4ccc(-c5nc6cc(F)ccc6[nH]5)s4)cc3)CC2)C1.O=C(O)C(F)(F)F (stereo not given),100,100,73
O=C(Nc1cccc(-c2cccc(-c3nc4cc(C(F)(F)F)ccc4[nH]3)c2)c1)c1c[nH]cn1,100,100,14
O=C(Nc1cccc(-c2nn3ccccc3c2-c2ccnc(Nc3cccc(F)c3)n2)c1)c1c(F)ccc(F)c1Cl,93,38,41
Cc1cccc(Cl)c1Nc1nnc(-c2cccc(C(=O)NC[C@@H]3CC[C@H]4C[C@@H]3C4(C)C)c2)o1,85,69,2
CCOc1ccc(Nc2nc(N)c3ccccc3n2)cc1.Cl,90,6,28
